Our source for the growth values is PubChem BioAssay (NCI).

Holding throughout (assay): NCI-60 one-dose screen, 48 h (100 = growth as untreated, 0 = no growth, -100 = all killed)
Holding throughout (conditions): 10 µM unless noted

Experiment [1] has as its system NCI-H23 lung.
In experiment [2] the test system is NCI-H226 lung.
The subject of experiment [3] is NCI-H322M lung.
Experiment [4] relates to HOP-62 NSCLC.
Experiment [5] has as its system NCI-H460 lung.
Experiment [6] relates to HOP-92 NSCLC.
The subject of experiment [7] is NCI-H522 lung.
In experiment [8] the test system is A549/ATCC NSCLC.
Experiment [9] relates to 786-0 renal.
Experiment [10] has as its system COLO 205 colon.
For experiment [11], the system named is DU-145 prostate.
In experiment [12] the test system is K-562 leukemia.
Experiment [13] concerns MALME-3M melanoma.
The test system of experiment [14] is MDA-MB-231 breast.
Experiment [15] concerns RXF 393 renal.
Experiment [16] relates to SF-268 CNS.
In experiment [17] the test system is SF-295 CNS.
Experiment [18] deals with SF-539 CNS.
Experiment [19] deals with UACC-257 melanoma.
The subject of experiment [20] is M14 melanoma.

Values joined by “and” are separate entries in the source; they are usually repeats but may differ in a detail not shown here. Equal values may be shown once. About 83,000 compounds went through this panel and 20% of them were active in at least one assay; those are over-represented in the sample as a whole.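 For each line, cells grew in 96-well plates with the test compound present at a single concentration for 48 hours.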 A number with no mark means an inactive call. Active and inactive are the calls of the source. Rule for the calls: active = growth percent below 10; inactive = the rest.

Consider `N#CC1=C(N)Oc2c(sc3c(Br)cccc23)C1c1ccccn1` (configuration not stated), for which the growth in [1] is 53.3%; in [2], 41.2%; in experiment [3], 51.1%; in experiment [4], 30.9%; in experiment [5], 20.4%; in experiment [6] it was 35.3%. The growth in experiment [7] was -14.1% (active); in [8], 40.1%; in experiment [9], 27.2%; in experiment [10] it was 6.4% (active); in experiment [11], 51.2%; in experiment [12], 15.2%. Besides, the growth is 45.4% in experiment [13]; 59.8% in experiment [14]; 13.5% in experiment [15]; 41.5% in experiment [16]; 18% in experiment [17]; 6.33% (active) in experiment [18]. Moreover, the growth in [19] is 51.1%; in [20], 28.1%.

As for `CSc1nnc(-c2cc3c([nH]c4ccccc43)c(-c3cccc(O)c3)n2)n1-c1ccc(C)cc1`, the growth in experiment [1] is 70.9%; in [2], 57.6%; in experiment [3], 70.3%; in [4], 44.9%; in [5], 11.4%; in [6] it was 21.3%. Moreover, the growth in experiment [7] was -2.1% (active); in [8], 29.4%; in [9], 37.8%; in experiment [10], 76.5%; in experiment [11], 62.8%; in experiment [12], 10.2%. The growth is 42% in experiment [13]; 25.7% in [14]; 2.76% (active) in experiment [15]; 48.7% in [16]; 15% in [17]; 32.3% in experiment [18]. The growth in experiment [19] is 42.5%; in experiment [20] it was 6.07% (active).

Turning to `COc1ccc(Nc2nn3c(SCC(=O)c4ccc(C)cc4)nnc3s2)cc1`, the growth in [1] is 91.1%; in [2] it was 84.8%; in [3], 86.2%; in experiment [4] it was 90.8%; in [5], 97.9%; in experiment [6], 83.4%. The growth in [7] was 80.6%; in experiment [8] it was 96.6%; in experiment [9], 93.5%; in experiment [10] it was 91.8%; in [11], 101%; in experiment [12] it was 83.5%. The growth in experiment [13] is 98.7%; in [14], 91.7%; in [15], 97.1%; in experiment [16] it was 100%; in experiment [17] it was 100%; in experiment [18], 107%. Moreover, the growth in [19] was 108%; in experiment [20], 99.2%.

With `CCN1CCN(C(=O)[C@]23CC[C@@H](C)[C@H](C)[C@@H]2C2=CC[C@@H]4[C@@]5(C)CCC(=O)C(C)(C)[C@@H]5CC[C@@]4(C)[C@]2(C)CC3)CC1`, the growth was 21.4% in experiment [1]; 35.7% in experiment [2]; 10.2% in experiment [3]; 9.82% (active) in [4]; -55.1% (active) in [5]; -5.58% (active) in experiment [6]. The growth is -53.4% (active) in experiment [7]; 19.9% in experiment [8]; -40.1% (active) in [9]; -50.9% (active) in [10]; 41.5% in experiment [11]; 2.78% (active) in [12]. In addition, the growth in experiment [13] is -85.7% (active); in experiment [14] it was -28.6% (active); in experiment [15], -6.14% (active); in experiment [16] it was 39.7%; in experiment [17] it was 24.8%; in [18] it was -79.8% (active). Besides, the growth in experiment [19] was -23.9% (active); in [20], -41.6% (active).

Regarding `Nc1nc(N)c2c(n1)NC(c1ccc(Cl)cc1)CC(c1cccc(Nc3ccncc3)c1)=N2` (configuration not stated), the growth in experiment [1] was 54.7%; in [2] it was 95.3%; in experiment [3], 63.9%; in experiment [4], 75.5%; in [5], 23.2%; in experiment [6] it was 48.5%. The growth in [7] is 88.6%; in experiment [9] it was 41.9%; in experiment [10], 50.5%; in experiment [11] it was 70%; in experiment [12] it was 27%; in [13] it was 57%. Further, the growth in [14] was 49.8%; in experiment [15] it was 49.2%; in experiment [16], 61.7%; in [17], 64.5%; in experiment [18], 63.5%; in [19], 52.3%. Further, in experiment [20], the growth is 35.4%.

As for `COc1cc(CO)cc2cc3ccccc3nc12`, the growth in experiment [1] is 97.3%; in experiment [2], 79.4%; in [3], 115%; in [4] it was 95.7%; in experiment [5], 105%; in experiment [6], 103%. Moreover, the growth in experiment [7] was 96.8%; in experiment [8] it was 104%; in [9], 97.8%; in [11] it was 106%; in [12] it was 90.7%; in experiment [13] it was 112%. Besides, the growth was 101% in experiment [14]; 115% in experiment [15]; 100% in experiment [16]; 102% in experiment [17]; 102% in experiment [18]; 105% in [19]. The growth in [20] is 105%.

Regarding `CC(=O)Nc1c(I)c(NC(C)=O)c(I)c(C(=O)O)c1I`, the growth in experiment [1] is 110%; in experiment [2], 97.4% and 113%; in [3] it was 102% and 101%; in experiment [4], 112% and 97.9%; in experiment [5] it was 109% and 103%; in experiment [6], 94.3%. The growth in [7] is 102% and 24.5%; in [8], 105%; in [9], 97.3% and 114%; in experiment [11] it was 115% and 142%; in [12], 69.4%; in experiment [13] it was 93.7% and 84.5%. Further, the growth in experiment [14] is 105% and 117%; in experiment [15], 113% and 25.5%; in experiment [16], 107% and 120%; in experiment [17] it was 90.4% and 104%; in experiment [18], 99.3% and 99.7%; in experiment [19] it was 105%. The growth in experiment [20] was 95.9% and 104%.
